From PubChem BioAssay (NCI) come the findings set out here.

About 83,000 compounds went through this panel and 20% of them were active in at least one assay; those are over-represented in the sample as a whole.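 Step 1: grow cells in 96-well plates. Step 2: add test compound at a single concentration. Step 3: incubate 48 h. Step 4: record percent growth.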 The source made the active and inactive calls. Rule for the calls: active = growth percent below 10; inactive = the rest.

One experiment has as its system T-47D breast. Kind of experiment: NCI-60 one-dose screen, 48 h (100 = growth as untreated, 0 = no growth, -100 = all killed). The settings on record: 10 µM unless noted.
With `O=C(NCCCNc1nccc(-n2ccc3cccnc32)n1)c1c(F)cccc1F`, the growth is 97.1% (inactive). Consider `COc1ccc(C(=O)c2cc(OC)c3c(c2)OCO3)cc1O`, for which the growth is 56.9% (inactive). The same measure, in the same setting: the figure for `Cc1cc(C(C)(C)C)ccc1S` is 91.6% (inactive). Regarding `Cn1cnc2c(N3CCN(C(=O)OCc4ccc5c(Cl)cc(Cl)c(O)c5n4)CC3)nc(Cl)nc21`, the growth was 61% (inactive). In the case of `Fc1ccccc1-c1nc(-c2nc3cc(Cl)c(Cl)cc3[nH]2)c2ccccn12`, the growth is 31.5% (inactive). Same read-out and setting: the figure for `C1=Cc2ccccc2N(c2nnc(-c3ccccc3)o2)c2ccccc21` is 100% (inactive). With `COc1ccc(/C=C2/C(=O)NC(SCC(=O)N3CCN(c4cc5c(cc4F)c(=O)c(C(=O)O)cn5C4CC4)CC3)=NC2N)cc1OC` (stereo not given), the growth was 110% (inactive). Consider `COc1cc(NCCCCCN)c2ncccc2c1`, for which the growth is 96.2% (inactive). Same read-out and setting: the value for `C=C1CCC2C(C)(CO)C(O)CCC2(C)C1C/C=C1/C(=O)OCC1Oc1ccccc1C` (stereo not given) was 84.9% (inactive); that for `O=C(/C=C/c1cc(-c2ccc3c(c2)OCO3)n[nH]1)c1ccc2c(c1)OCO2` was 72.7% (inactive). `c1cc(C2=N[C@@H]3c4ccccc4C[C@@H]3O2)nc(C2=N[C@@H]3c4ccccc4C[C@@H]3O2)c1`: the growth is 101% (inactive). The same measure, in the same setting: the figure for `COc1ccccc1CNCCCN1C(=O)c2ccc3c4c(ccc(c24)C1=O)C(=O)N(CCCNCCCCNCCCN)C3=O` is -36.4% (active); for `NC(=N\N=C/c1ccc(O)cc1)/C(N)=N\N=C/c1ccc(O)cc1` it is 49.6% (inactive).

As to `COc1ccc(-c2c(N)n[nH]c2-c2cc(OC)c3c(c2)OCCO3)cc1`, the growth is 66.1% (inactive). For `C=C1CCC2C(C)(CO)C(O)CCC2(C)C1C/C=C1/C(=O)OCC1O/C=C/c1ccccc1` (stereo not given), the growth is 33.4% (inactive).

Turning to `CC(C)(C)n1cc(-c2ccnc(NCCNS(=O)(=O)c3ccc(F)cc3)c2)c(-c2cccc(O)c2)n1`, the growth is 23.7% (inactive).

For the compound `COc1ccc2c(c1)OC1=C(C(=O)OC1)C2c1cc(OC)c2c(c1)OCO2` (stereo not given), the growth was 52.1% (inactive). Same read-out and setting: the value for `CC12CCC3C4(C)COC(c5ccccc5Cl)OC4CCC3(C)C1CC(C1=CCOC1=O)O2` (stereo not given) was 31.1% (inactive). Same read-out and setting: the figure for `O=S(=O)(NCCCNc1nccc(-n2ccc3cccnc32)n1)c1cccc(C(F)(F)F)c1` is 99.6% (inactive); for `Cc1ccc(S(=O)(=O)NCCNc2cc(-c3cn(C(C)(C)C)nc3-c3cccc(O)c3)ccn2)cc1` it is 45.1% (inactive). Same read-out and setting: the value for `Cc1ccc(S(=O)(=O)NCCCNc2cc(-c3cn(C(C)(C)C)nc3-c3cccc(O)c3)ccn2)cc1` was 44.2% (inactive); that for `C=C1CCC2C(C)(CO)C(O)CCC2(C)C1CC(NCc1ccccc1)C1=CCOC1=O` (stereo not given) was 97.7% (inactive); that for `COc1ccc2c(c1)NC1=C(C(=O)OC1)C2c1cc(OC)c2c(c1)OCO2` (stereo not given) was 53.8% (inactive). For `COc1cc(Nc2ncccc2C(=O)NCc2cn(Cc3cccc(Oc4ccccc4)c3)nn2)cc(OC)c1`, the growth was 50.3% (inactive). The same measure, in the same setting: the figure for `CC12CCC3C4(C)COC(c5ccco5)OC4CCC3(C)C1CC(C1=CCOC1=O)O2` (stereo not given) is 101% (inactive); for `C=C1CCC2C3(C)COC(C)(C)OC3CCC2(C)C1C/C=C1/C(=O)OCC1Oc1ccccc1OC` (stereo not given) it is 54.3% (inactive); for `O=C(/C=C/c1ccccc1)c1cccc(O)c1` it is 97.9% (inactive). On to `CC(C)(C)n1cc(-c2ccnc(NCCCNS(=O)(=O)c3ccc(F)cc3)c2)c(-c2cccc(O)c2)n1`, for which the growth was 31.2% (inactive). Regarding `COc1cc(C2C3=C(COC3=O)Nc3cc4c(cc32)OCO4)cc2c1OCO2` (stereo not given), the growth is 51.9% (inactive). Same read-out and setting: the value for `O=C(NCCNc1nccc(-n2ccc3cccnc32)n1)c1ccc(C(F)(F)F)cc1` was 102% (inactive). On the same count and under the same terms, the value for `COc1cc(C2C3=C(COC3=O)Nc3cc4c(cc32)CCC4)cc2c1OCO2` (stereo not given) was 64% (inactive); that for `COc1ccc(-c2ccc(C)n2-c2ccc(-c3nc4cc(Cl)ccc4s3)cc2)cc1` was 66.8% (inactive). Same read-out and setting: the figure for `O=C(NCc1cn(Cc2cccc(Oc3ccccc3)c2)nn1)c1cccnc1Nc1ccc(F)cc1` is 83.1% (inactive); for `CC12CCCC(CC(=O)c3[nH]c4ccccc4c31)C2` (stereo not given) it is 24.1% (inactive).

The next experiment relates to BT-549 breast. Described as above. The settings on record: 10 µM unless noted.
As for `COc1ccc(C(=O)c2cc(OC)c3c(c2)OCO3)cc1O`, the growth was 54.5% (inactive). Consider `Cc1cc(C(C)(C)C)ccc1S`, for which the growth is 105% (inactive). The same measure, in the same setting: the figure for `Fc1ccccc1-c1nc(-c2nc3cc(Cl)c(Cl)cc3[nH]2)c2ccccn12` is 88.9% (inactive).

For the compound `COc1cc(C2CC(c3ccc4c(c3)OCO4)=NN2C=O)cc(OC)c1OC` (stereo not given), the growth was 40.3% (inactive). The same measure, in the same setting: the value for `COc1cc(C2CC(c3ccc4c(c3)OCO4)=NN2C(C)=O)cc(OC)c1OC` (stereo not given) was 60.7% (inactive); that for `COc1cc(NCCCCCN)c2ncccc2c1` was 113% (inactive); that for `CCCCCCCCCCCCCCCCNC(=O)OC(C)C` was 95.8% (inactive). Turning to `O=C(/C=C/c1cc(-c2ccc3c(c2)OCO3)n[nH]1)c1ccc2c(c1)OCO2`, the growth is 88% (inactive). The same measure, in the same setting: the value for `COc1ccccc1CNCCCN1C(=O)c2ccc3c4c(ccc(c24)C1=O)C(=O)N(CCCNCCCCNCCCN)C3=O` was -22.1% (active); that for `NC(=N\N=C/c1ccc(O)cc1)/C(N)=N\N=C/c1ccc(O)cc1` was 52.5% (inactive). On the same count and under the same terms, the value for `COc1ccc(-c2c(N)n[nH]c2-c2cc(OC)c3c(c2)OCCO3)cc1` was 74.4% (inactive).

As for `COc1ccc2c(c1)OC1=C(C(=O)OC1)C2c1cc(OC)c2c(c1)OCO2` (stereo not given), the growth was 26% (inactive). On the same count and under the same terms, the figure for `CC(C)OC(=O)N1CCOCC1` is 101% (inactive). On to `CCCOC(=O)n1cccc1`, for which the growth was 103% (inactive). Still for that read-out and setting: the value for `COc1ccc2c(c1)NC1=C(C(=O)OC1)C2c1cc(OC)c2c(c1)OCO2` (stereo not given) was 32.4% (inactive); that for `COc1cc(Nc2ncccc2C(=O)NCc2cn(Cc3cccc(Oc4ccccc4)c3)nn2)cc(OC)c1` was 43.8% (inactive); that for `O=C(/C=C/c1ccccc1)c1cccc(O)c1` was 80.4% (inactive).

For `COc1cc(C2C3=C(COC3=O)Nc3cc4c(cc32)OCO4)cc2c1OCO2` (stereo not given), the growth is 25.4% (inactive). On the same count and under the same terms, the value for `COc1cc(C2C3=C(COC3=O)Nc3cc4c(cc32)CCC4)cc2c1OCO2` (stereo not given) was 23.8% (inactive); that for `COc1ccc(-c2ccc(C)n2-c2ccc(-c3nc4cc(Cl)ccc4s3)cc2)cc1` was 116% (inactive); that for `O=C(NCc1cn(Cc2cccc(Oc3ccccc3)c2)nn1)c1cccnc1Nc1ccc(F)cc1` was 86.6% (inactive).
